HCV inh: inhibitors of hepatitis C virus infection. actives 3.4% (n = 340,000). Huh7.5.1 HCVcc-Cre infection, luciferase reporter, 44 h. AID 651820. Potency, µM (titrated, usually from 41.8 µM), for inactives: top-dose activity change, negative = inhibition, actives largely listed as inhibitors; note: potency is the fitted concentration of half-maximal effect
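Compounds are dispensed onto cells plated 4 h earlier at 1,000 per well, with HCVcc-Cre virus (about 0.5 moi) added next. Following 44 h of culture, luminescent signal is measured for 15 sec after 15 min with substrate at room temperature.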
Pf growth 48h: P. falciparum growth inhibition at 48 hours (one generation). actives 5.9% (n = 310,000). P. falciparum luciferase growth in erythrocytes, 48 h. Potency, µM (titrated, usually from 28.7 µM), for inactives: at the top dose activity change, negative = inhibition, most hits filed as inhibitors; note: potency is the fitted concentration of half-maximal effect
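First compound was added to culture medium, then infected red cells at 0.1% parasitemia and 2% hematocrit (final). After incubation at 37 C under 5% CO2, luciferase detection reagent was dispensed and light output recorded.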
HCMV inh: blocks human cytomegalovirus replication. activity change, negative = inhibition, % at 57.5 µM. HFF cells, HCMV-luciferase reporter, 72 h; hits give low values. AID 1259415. actives 4.5% (n = 410,000); in the data active = activity change below about -60%; inconclusive = no clear call, values can overlap the other calls; inactive = above about -39%
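Steps: HFFs plated, 16 h 37C; compounds added; HCMV-luciferase added to MOI 1 PFU/cell; 72 h 37C; OneGlo reagent, 5 min room temperature; luminescence read, normalized to controls.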
Pf growth 96h: inhibits malaria parasite growth, 96 h; Potency, µM (top dose mostly 28.7 µM), inactives show at the top dose activity change, negative = inhibition, most hits filed as inhibitors; actives 6.9% (n = 320,000); P. falciparum luciferase reporter growth, 96 h; note: potency is the fitted concentration of half-maximal effect
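Erythrocytes infected with luciferase-expressing P. falciparum were dispensed at 2% hematocrit and 0.05% parasitemia (final), then incubated with compounds 96 hours at 37 C in 5% CO2. Luminescence after detection reagent addition reported growth.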
* = called active by the depositor; ? = inconclusive; . = no result shown; ! = repeats disagree; [ ] = another dose, or the depositor's remark. Hits are enriched below; roughly 13% of the tested compounds scored in any of these assays. Unless noted, calls come from the whole dose curve; as a rule, active = well fitted inhibition curve with a large enough effect; inconclusive = small, poorly fitted or top-dose-only effect, or another doubt; inactive = no such curve, though single readings can be large or run the other way. % is set by controls: 0 for no effect and ±100 for the full control effect.

SMILES	HCV inh	Pf growth 48h	HCMV inh	Pf growth 96h
COc1ccc(NC(=O)CN(C)C(=O)c2cn(-c3ccccc3)nc2-c2ccc(Cl)cc2)cc1	-27%	10µM*	-28	?
COCCN1C=C(C(=O)OC)C(c2cc(Br)c(OC)c(OC)c2)C(C(=O)OC)=C1	-25%	3.3µM*	42	4%
O=c1[nH]c(=O)n(-c2ccccc2)c(O)c1/C=C1/C(c2ccccc2)=Nc2ccccc21	?	?	36	9.3µM*
CCC1CCCCN1CCCNC(=O)c1ccc2c(c1)N(Cc1ccccc1F)C(=O)c1ccccc1S2(=O)=O (centres undefined)	.	.	-101*	.
CCOC(=O)c1cc(S(=O)(=O)N2CCN(c3ccccc3OC)CC2)[nH]n1	.	.	8	.
C=CCn1c(C)cc(C(=O)COc2ccc(N(C)S(=O)(=O)c3ccc(NC(C)=O)cc3)cc2)c1C	8.9µM*	.	-21	.
COc1ccc(-n2c(C)cc(/C=C/c3nc(O)c([N+](=O)[O-])c(=O)[nH]3)c2C)cc1	7%	-28%	-61*	-24%
COc1ccc(C)cc1NC(=O)CSc1nc2ccccc2nc1N1CC(C)OC(C)C1 (centres undefined)	-15%	?	15	?
CCOc1ccc(C(=O)Nc2ccc(C(=O)OCc3cc(=O)n4nc(CC)sc4n3)cc2)cc1	.	.	-1	.
CCCN(CCC)Cc1c(C(=O)N/N=C/c2ccncc2)nnn1-c1nonc1N	-4%	7%	-2	5%
CCCNC(=O)Nc1cc(C(=O)NCc2cccc(OCC)c2)ccc1N1CCCC1	.	.	3	.
O=C(COC(=O)CCNS(=O)(=O)c1ccc(Cl)cc1)NCc1ccccc1	.	.	42	.
O=C(CCC(=O)Nc1ccc(Cl)cc1Cl)N/N=C/c1ccc([N+](=O)[O-])o1	?	?	-77*	?
NC(N)=NCc1cccc(I)c1	7.1µM*	?	-66*	11µM*
CCC/C(O)=C1\C(=O)CCCC1=NC(C)C(=O)O (centres undefined)	4%	?	44	3.7µM*
CCOC(=O)c1c(CSc2nc(C)cc(C)c2C#N)n(C)c2cc(Br)c(OC(C)=O)cc12	?	?	-94*	?
COc1ccccc1NC(=O)CS(=O)(=O)c1cn(CC(=O)N(C(C)C)C(C)C)c2ccccc12	-8%	.	2	.
COC(=O)c1ccc(S(=O)(=O)N2CCN(C(c3ccccc3)c3ccccc3)CC2)n1C	-7%	10µM*	-4	?
CCn1nc(NC(=O)c2ccccc2)c2cc3cccc(C)c3nc21	25µM*	?	-18	-23%
Cc1ccccc1C(=O)OCCN1CCOCC1	29%	9%	-26	8.3µM*
NS(=O)(=O)c1ccc(CCNc2ncnc3c2cnn3-c2cccc(Cl)c2)cc1	.	.	-23	.
COc1cc2c(cc1Cl)/C(=C\CCN(C)C)c1ccccc1S2	?	10µM*	-32	10µM*
CC(=O)Nc1ccc(-n2cc3c(c2-c2ccc(C)cc2)c(=O)n(C)c(=O)n3C)cc1	.	.	12	.
O=S(=O)(CCSc1ccc(C(F)(F)F)cn1)c1ccccc1	-3%	?	-60*	?
O=C(Nc1ccc(S(=O)(=O)N2CCC(c3nc4ccccc4s3)CC2)cc1)c1ccccc1	.	.	6	.
Cc1cccc(C(=O)N2CCCCC2CCN2CCCCC2)c1 (centres undefined)	.	.	6	.
Cc1ccc(NC(=O)Nc2cn(C)c(=O)c3ccccc23)c(Cl)c1	.	.	0	.
CC1(C)Cc2c(c(N3CCOCC3)nc3sc4c(NN)ncnc4c23)CS1	?	?	-88*	.
COc1ccccc1NC(=O)C1=C(C)Nc2nc3ccccc3n2C1c1cccc(Br)c1 (centres undefined)	.	.	-35	.
CCCCNCC(=O)Nc1ccc(NC(=O)CNCCCC)cc1	?	?	-4	12µM*

High-throughput results (PubChem BioAssay)
